MITF primary: human MITF inhibition, primary screen; 650,000 compounds, 0.91% hits; AlphaScreen MITF homodimerization, bead proximity signal; O75030; inhibition, % at 2.6 µM; AID 1259374; in the data active = inhibition above about 50%;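 also: 0% = vehicle wells with protein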
TEAD-YAP inh: TEAD-YAP interaction inhibition; HEK-TIYL cells, TEAD-Gal4/YAP UAS-luciferase luminescence; inhibition, % at 9.12 µM; 640,000 compounds, 1.4% hits; AID 1259422; in the data active = inhibition above about 32%;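 also: 0% = median of test compound wells and 100% = reference inhibitor wells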
FBW7 activator: activators of human E3 ligase FBW7 | Q969H0 | AlphaScreen FBW7–phospho-cyclin E peptide binding, activator screen | normalized activity (activation), % at 26.1 µM | 650,000 compounds, 0.13% hits | AID 1259310; in the data active = normalized activity above about 1.9%;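 also: purified mutant Fbw7 with reduced substrate affinity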
Target sequence (Q969H0 whole entry, looked up): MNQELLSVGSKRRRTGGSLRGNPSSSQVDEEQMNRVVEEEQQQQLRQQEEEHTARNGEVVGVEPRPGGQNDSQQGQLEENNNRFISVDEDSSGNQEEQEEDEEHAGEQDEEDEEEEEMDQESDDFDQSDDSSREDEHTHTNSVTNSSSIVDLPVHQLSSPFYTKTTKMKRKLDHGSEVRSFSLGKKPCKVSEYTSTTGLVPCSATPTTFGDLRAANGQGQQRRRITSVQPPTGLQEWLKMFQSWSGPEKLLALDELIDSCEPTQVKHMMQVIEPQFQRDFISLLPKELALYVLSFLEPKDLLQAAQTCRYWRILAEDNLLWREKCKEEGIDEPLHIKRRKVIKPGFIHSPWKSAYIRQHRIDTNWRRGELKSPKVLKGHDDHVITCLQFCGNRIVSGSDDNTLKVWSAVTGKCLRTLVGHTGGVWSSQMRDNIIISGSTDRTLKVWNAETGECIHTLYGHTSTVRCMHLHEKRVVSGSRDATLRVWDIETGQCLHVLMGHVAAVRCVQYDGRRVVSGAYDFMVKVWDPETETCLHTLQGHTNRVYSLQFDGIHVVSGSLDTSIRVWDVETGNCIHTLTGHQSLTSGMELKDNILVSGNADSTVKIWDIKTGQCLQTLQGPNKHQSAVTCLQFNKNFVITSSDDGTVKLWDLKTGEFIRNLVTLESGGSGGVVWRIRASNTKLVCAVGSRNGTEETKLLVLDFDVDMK
GPR151 activ: activators of human GPR151; Q8TDV0; PathHunter beta-arrestin GPR151 cells, luminescence; activation, % at 11.2 µM; 650,000 compounds, 1% hits; AID 1508602; in the data active = activation above about 4.9%;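 also: 0% = median of compound wells and 100% = cells with positive control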
MITF confirm: confirmation of human MITF inhibitors; shares compounds with MITF primary; 4,700 compounds, 16% hits; inhibition, % at 2.6 µM; AID 1259372; AlphaScreen MITF homodimerization, biotin/His-MITF beads;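 active = inhibition above a cutoff derived from the DMSO control wells, cut at about 28% in these data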;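 also: 0% = MITF dimer wells with DMSO only; inhibitors lower the bead chemiluminescence by keeping MITF from dimerizing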
AlphaScreen DR: counter-screen: compounds optically interfering with AlphaScreen; shares compounds with MITF primary; AlphaScreen optical interference counterscreen, cell-free; IC50, µM; 480 compounds, 6% hits; AID 1259373; call rule not given here
AlphaScreen intf2: optically interferes with AlphaScreen signal. LysRS AlphaScreen counterscreen, signal interference, triplicate. inhibition, % at 2.6 µM. shares compounds with MITF primary. 4,700 compounds, 7.6% hits;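 active = inhibition above a cutoff derived from the DMSO control wells, cut at about 30% in these data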
GPR151 conf act: confirmation of human GPR151 activators. GPR151 PathHunter beta-arrestin cells, luminescence, 90 min; % of EA-reagent control over plate median. 6,700 tested, under 10 active. activation, % at 11.2 µM. shares compounds with GPR151 activ;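 active = mean percent activation across replicates above the confirmation screen cutoff of 4.91%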
GPR119 ag: activates human GPR119 in a GPR151 counter-screen; GPR119 PathHunter beta-arrestin cells, luminescence, 90 min; 0 = compound-well median, 100 = enzyme-acceptor control; activation, % at 11.2 µM; AID 1508611; 6,700 compounds, 0.3% hits; shares compounds with GPR151 activ;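 active = mean percent activation in the counterscreen above 29.09%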;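 also: counterscreen on off-target GPR119 to flag nonselective hits from the GPR151 activator screen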
The depositor's hits bear a star; . = no result given. An excerpt weighted towards active compounds, which were near 3.5% of everything screened.

SMILES	MITF primary	TEAD-YAP inh	FBW7 activator	GPR151 activ	MITF confirm	AlphaScreen intf2	GPR151 conf act	GPR119 ag	others
COc1cc(C2C3=C(CC(C)(C)CC3=O)OC3=C2C(=O)CC(C)(C)C3)ccc1OCc1c(F)cccc1Cl	4.9	8.3	-0.2	-0.3	.	.	.	.
CCOC(=O)N1CC(=O)Nc2ccccc2S1(=O)=O	66.4*	0.6	0.9	10.6*	17.1	17.3	0.3	10.4
Cc1ccccc1NC(=S)NCC(c1cccnc1)N1CCOCC1 (stereo unspecified)	4.2	-8.1	0.2	0.3	.	.	.	.
Cc1ccc(C(C)CCN2CCC3(CCC(CNC(=O)c4ccccc4)O3)CC2)o1 (stereo unspecified)	14.8	2.4	0.1	0.7	.	.	.	.
O=C(CN1C(=O)c2ccccc2C1=O)NCC1COc2ccccc2O1 (stereo unspecified)	0.8	-1.0	-0.3	-1.8	.	.	.	.
Cc1nc(N)sc1C(=O)N/N=C\c1ccccc1OCc1ccccc1	-6.9	-2.9	-0.4	0.1	.	.	.	.
CN(C)C(=O)CSc1nnc(-c2ccc3c(c2)OCO3)n1C	1.4	-6.2	0.0	0.4	.	.	.	.
COc1ccccc1/C=C/CN1CCN(Cc2ccc3c(c2)OCO3)CC1	69.4*	-2.6	-0.1	6.1*	-1.5	1.3	0.1	-8.0
Fc1ccccc1C1CC(c2ccc(I)cc2)Nc2ncnn21 (stereo unspecified)	13.2	3.4	0.2	-1.6	.	.	.	.
CC(=O)N1CCc2c(sc(NC(=O)C(C)(C)C)c2C(N)=O)C1	2.1	0.2	0.2	6.4*	.	.	-0.2	-3.7
COc1cccc(C(=O)N2CC=C[C@H]2C(=O)NCCc2ccccc2)c1	-12.1	-4.4	-0.1	0.4	.	.	.	.
COc1cc(NC(=O)c2cccc(-c3cccc(C(C)=O)c3)c2)cc(OC)c1OC	-1.9	29.9	0.0	3.1	.	.	.	.
CCN1CCN(CC#CCOc2ccccc2OC)CC1	82.1*	7.5	0.1	9.7*	8.0	13.4	-0.6	-10.3
COc1ccc(C)cc1NC(=O)C(NCCCN1CCCC1=O)c1ccccc1 (stereo unspecified)	30.6	4.7	0.1	-1.5	.	.	.	.
COc1ccccc1C1(O)CC2CCC(C1)N2c1cc(C)nc(N)n1 (stereo unspecified)	6.9	-11.8	0.0	2.2	.	.	.	.
CCn1cc(Br)c(C(=O)Nc2cccc(F)c2)n1	7.4	-22.0	-0.1	-0.7	.	.	.	.
Cc1cccnc1NS(=O)(=O)c1ccc(CN2C(=O)c3cccnc3C2=O)cc1	9.6	-2.5	-0.1	6.0*	.	.	-0.2	2.0
O=C(Nc1nnn(CCOc2nonc2NC(=O)C(F)(F)F)n1)C(F)(F)F	0.7	5.1	-0.1	-0.8	.	.	.	.
COc1cc(CN2CCN(Cc3ccc(Br)cc3)CC2)cc(OC)c1	81.6*	-4.6	0.2	6.1*	10.7	5.7	-1.3	-9.5
O=C(O)c1cc(N=Cc2ccco2)ccc1O	51.4*	-5.8	0.0	5.0*	81.0*	-1.9	1.8	15.9	AlphaScreen DR=>6.48
Cc1nc(N2CCC(C(=O)N3CCc4c(Cl)cccc4C3)CC2)nc2ccccc12	0.3	7.5	0.2	0.6	.	.	.	.
c1cnc(N2CCN(Cc3c4ccccc4cc4ccccc34)CC2)nc1	-5.6	5.2	0.0	-0.1	.	.	.	.
O=C(NCc1nc2ccccc2[nH]1)c1ccnc(Nc2ccc(N3CCOCC3)cc2)c1	-1.0	-13.4	-0.1	-1.1	.	.	.	.
CCC(Sc1nnc2c3cc(Br)ccc3n(C)c2n1)C(=O)Nc1ccc(S(N)(=O)=O)cc1 (stereo unspecified)	3.0	-9.8	0.4	8.5*	.	.	0.0	9.5
COc1cccc(CN(CCCN(C)C)C(=O)Nc2ccc(-c3cn[nH]c3)cc2OC)c1	-10.3	-12.0	0.1	1.4	.	.	.	.
SMILES	MITF primary	TEAD-YAP inh	FBW7 activator	GPR151 activ	MITF confirm	AlphaScreen intf2	GPR151 conf act	GPR119 ag	others
COc1ccc(CN2CCN(Cc3cc(OC)cc(OC)c3)CC2)cc1	77.1*	-0.7	-0.1	17.3*	-5.5	1.2	-0.6	-13.5
CCc1ccc(CN2CCN(Cc3ccc4c(c3)c3ccccc3n4CC)CC2)cc1	69.7*	-3.1	-0.1	5.8*	8.0	3.4	0.4	6.2
c1cncc(CN2CCN(Cc3cccc4ccccc34)CC2)c1	83.3*	-3.5	-0.2	11.5*	4.2	1.4	-1.1	-20.0
FC(F)(F)c1cccc(OCCCCNCCN2CCOCC2)c1	65.1*	7.4	0.0	5.8*	-1.8	8.8	0.2	-4.7
O=C(c1ccc2c(c1)OCCO2)C1CCN(C(=S)NCc2ccco2)CC1	-2.0	-11.7	0.0	-1.0	.	.	.	.
O=C1CSC(c2ccc(Cl)cc2)N1c1ccccc1 (stereo unspecified)	3.7	-8.6	0.0	-1.2	.	.	.	.
COc1cc2nc(Nc3ccccn3)nc(Nc3ccc(Oc4ccccc4)cc3)c2cc1OC	-6.2	-6.0	-0.2	-1.8	.	.	.	.
C1CN(c2nc3nonc3nc2N2CCSCC2)CCO1	4.0	-0.1	-0.1	8.9*	.	.	0.6	-0.7
Cc1c(Cl)cccc1NC(=O)CSc1ncnc2c1sc1ccccc12	5.4	15.8	-0.1	12.4*	.	.	-0.7	2.6
Cc1cc(NC(=O)C(C)N(c2ccc(Cl)cc2)S(C)(=O)=O)ccc1Br (stereo unspecified)	10.2	-0.7	0.1	6.4*	.	.	0.4	6.0
COc1ccc(-c2nc3ccccc3c(=O)n2OC(=O)c2ccc(C(C)(C)C)cc2)cc1OC	-3.4	-13.6	0.1	-1.8	.	.	.	.
CCOc1ccccc1CN1CCC(N2CCCC2)CC1	56.0*	0.5	-0.2	9.2*	-10.9	-6.5	-0.9	-10.2
Cc1ccc(NC(=O)Cc2ccccc2)c(NC(=O)Cc2ccccc2)c1	1.1	-2.1	-0.2	-0.7	.	.	.	.
C=CCc1ccc(OCCNC)c(OC)c1	38.2	2.1	-0.1	3.2	.	.	.	.
O=C(Nc1ccc(Cl)cc1)c1nn2cccnc2c1Cl	4.7	-65.9	0.0	0.0	.	.	.	.
N#Cc1nc(COc2ccccc2Cl)oc1NCCCn1ccnc1	96.2*	-0.3	-0.1	18.5*	-4.4	5.2	-0.4	-6.5
CCN1CCN(CCOc2cc(C)ccc2C)CC1	64.5*	4.4	-0.4	16.8*	6.4	11.9	0.1	-2.5
Brc1cccc(-c2nnc(CN3CCN(Cc4ccccc4)CC3)o2)c1	2.1	-1.4	0.1	6.0*	.	.	-0.1	-3.6
COc1cc(OC)c(C(=O)OC2CCCC2=O)cc1OC (stereo unspecified)	76.4*	5.3	-0.2	5.2*	67.0*	6.5	0.8	2.3	AlphaScreen DR=>7.05
CCCc1nnc(SCc2ccc(Cl)cc2)n1N	-4.3	-1.0	-0.1	1.1	.	.	.	.
COc1cccc(OC)c1C(=O)Nc1ncc([N+](=O)[O-])s1	10.6	4.9	-0.1	5.7*	.	.	-0.3	-8.8

Bioassay records (PubChem)
